These results are taken from PubChem BioAssay AID2685 (National Center for Advancing Translational Sciences (NCATS), 2010).

In all, about 320,000 compounds went through this assay and about 2,100 (0.66%) were called active. About 53% were inconclusive and are not listed. Calls follow the shape of the dose curve; as a rule, active = well fitted inhibition curve with a large enough effect in the signal ratio, with a control signal flat (not every such curve was filed as active); inconclusive = small, poorly fitted or top-dose-only effect, or effect the other way, or a change in a side signal; inactive = flat fitted curve, though single readings scatter; the % refers to the signal ratio. This excerpt belongs to a sample that is enriched for actives.
Potency is read from the fitted curve at half-maximal effect.

The nature of this assay: qHTS Assay for Lipid Storage Modulators in Drosophila S3 Cells.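 As to cell number change: cells counted by Cell Tracker Red CMTPX staining in the red channel.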 As to lipid storage change, negative = inhibition: % is scaled to controls: 0 for no effect and ±100 for the full control effect. Particulars: BODIPY lipid droplet fluorescence, 18-24 h, cells fed with added oleic acid; cell number change: measured here: cell count max response; series mostly up to 46.1 µM; lipid storage change, negative = inhibition: at the top concentration. The method, boiled down: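 Drosophila S3 cells got compounds at several concentrations plus oleic acid (400 uM solution). Laser-scanning cytometry with 488 nm excitation read lipid droplets at 500-530 nm and cells at 575-640 nm. Percent activity was relative to 20 uM Triacsin C.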
A general note: In qHTS, concentration-response curves come from the screen itself.
On to `COCCn1nnnc1C(c1ccccc1OC)N1CCN(c2ccccc2)CC1` (stereo not drawn), for which the molecule was classed as inactive and the cell number change was found to be 8.57%.

As to `NCc1cc2c3c(c1)CCCN3CCC2`, the “lipid storage change, negative = inhibition” value was 0.546% (inactive).

For the molecule `Cc1ccc(NC(=S)NC(CO)C(O)c2ccc([N+](=O)[O-])cc2)cc1` (stereo not drawn), the “lipid storage change, negative = inhibition” value is -5% (inactive) and the cell number change was found to be -1.73%.

Regarding `COc1cc(/C=C2\C(=O)N(C)C(=S)N2C)ccc1O`, the “lipid storage change, negative = inhibition” value was 2.76% (inactive) and the cell number change is -9.16%.

Turning to `Cc1nn(-c2ccc(F)cc2)c(C)c1CN1CCN(CCC(C)C)C(CCO)C1` (stereo not drawn), the “lipid storage change, negative = inhibition” value was 3.51% (inactive) and the cell number change is 12.5%.

For the molecule `O=C(c1cccc([N+](=O)[O-])c1)N1CCN(c2cccc(Cl)c2)CC1`, the “lipid storage change, negative = inhibition” value was 19.9% (inactive).

For the molecule `Cc1ccccc1-n1c(C)n[nH]c1=S`, the “lipid storage change, negative = inhibition” value is 3.14% (inactive) and the cell number change is 1.24%.

As for `Cc1cc(Br)c2nc3c(c(C(=O)O)c2c1)CCCCC3`, the “lipid storage change, negative = inhibition” value is -4.98% (inactive) and the cell number change is -0.276%.

Regarding `COc1ccc(Nc2ncc(C#N)c(N)n2)c(OC)c1`, the call was inactive and the cell number change came to 3.36%.

On to `Cc1cc(-c2ccc(C)c(S(=O)(=O)NCCC(C)N3CCCCCC3)c2)on1` (stereo not drawn), for which the “lipid storage change, negative = inhibition” value is -5.57% (inactive) and the cell number change amounted to 3.3%.

With `CN(C)S(=O)(=O)c1ccc2c(c1)Cc1cc(S(=O)(=O)N(C)C)ccc1-2`, the “lipid storage change, negative = inhibition” value was -3.2% (inactive) and the cell number change stood at 7.91%.

Turning to `O=C(CNC(=O)c1ccccc1)OCc1cccc([N+](=O)[O-])c1`, the “lipid storage change, negative = inhibition” value was 0.419% (inactive) and the cell number change turned out to be -2.11%.

Turning to `COc1cc2c(cc1OC)n(CC(=O)NC1CCCCCC1)n1c(C)cc(=O)nc21`, the Potency was 8.2 µM (active) and the cell number change was found to be -21.9%.

`CCCN1CCC(=NNc2ccc(S(N)(=O)=O)cc2[N+](=O)[O-])CC1`: the “lipid storage change, negative = inhibition” value is -4.49% (inactive) and the cell number change is -0.104%.

Consider `CC1Oc2ccccc2C=C1/C=N/NC(=O)[C@@H](C)NC(=O)OC(C)(C)C` (stereo partly drawn), for which the “lipid storage change, negative = inhibition” value was 5.39% (inactive) and the cell number change worked out at 8.38%.

For the molecule `CCOc1ccc2ccccc2c1C(=O)Nc1cc(=O)n(C)c(=O)n1C`, the “lipid storage change, negative = inhibition” value was 1.88% (inactive) and the cell number change amounted to -14%.

For `COCCn1c(=O)[nH]c(=O)c2c(C(F)(F)F)cc(-c3cccs3)nc21`, the “lipid storage change, negative = inhibition” value was 7.94% (inactive) and the cell number change was found to be 6.31%.

In the case of `Cc1ccnc2nc(C(=O)OCC(=O)N(CC(C)C)C3CCS(=O)(=O)C3)nn12` (stereo not drawn), the “lipid storage change, negative = inhibition” value was 9.53% (inactive) and the cell number change came to 2.08%.

As for `O=C(c1cccnc1Cl)N(Cc1ccccc1)Cc1ccccc1`, the “lipid storage change, negative = inhibition” value is 7.46% (inactive) and the cell number change was 4.31%.

Consider `CSCCC(NC(=O)c1ccc(Cl)cc1Cl)C(=O)N(C)Cc1nc2ccccc2c(=O)[nH]1` (stereo not drawn), for which the lipid storage change, negative = inhibition was 1.6% [at 0.0737 µM] (inactive).

`COc1cc(/C=N/NC(=O)COc2ccc(-n3cnnn3)cc2)ccc1OCC(N)=O`: the “lipid storage change, negative = inhibition” value was 7.09% (inactive) and the cell number change worked out at 7.43%.

Turning to `COc1cccc(-c2nn(-c3ccc(C)cc3)cc2C(=O)N(C)CC(=O)Nc2cccc(F)c2)c1`, the Potency was 6.51 µM (active) and the cell number change worked out at -27.2%.

For the molecule `CN1CCN(C(=O)/C=C/c2ccc([N+](=O)[O-])o2)CC1`, the Potency was 32.6 µM (active) and the cell number change was -21.6%.

For the molecule `CCOc1ccc(CCNC(=O)c2cccc(S(=O)(=O)N3CCN(C(C)=O)CC3)c2)cc1OCC`, the molecule was called inactive and the cell number change was -4.38%.

For the molecule `CCC(C)[C@@H](C(=O)N1CCNCC1)n1cc(CCCN=C(N)N)nn1` (stereo partly drawn), the “lipid storage change, negative = inhibition” value was -8.66% (inactive) and the cell number change is -4.28%.

Consider `Cc1ccc(SCc2nc3ccccc3n2CC(=O)Nc2c(C)cccc2C)cc1`, for which the “lipid storage change, negative = inhibition” value is -6.68% (inactive) and the cell number change is 5.98%.

For `CN(Cc1ccc(F)cc1)S(=O)(=O)c1nnc(NC(=O)c2ccccc2)s1`, the result was inactive and the cell number change is 3.05%.

Consider `CCOC(=O)C(NC(=O)CC)(Nc1ccc(S(N)(=O)=O)cc1)C(F)(F)F` (stereo not drawn), for which the “lipid storage change, negative = inhibition” value was -9.17% (inactive) and the cell number change was 9.23%.

For `Nc1nc(-c2ccccc2)c(-c2ccccc2)s1`, the result was inactive.

With `CS(=O)(=O)c1ccccc1C(=O)Nc1cccc(-c2nc3ccccc3o2)c1`, the Potency is 13 µM (active) and the cell number change is -20.6%.

In the case of `CCOC(=O)C1(CC2CC2)CCN(C(=O)c2cc(C3CC3)nc3ccccc23)CC1`, the Potency is 25.9 µM (active) and the cell number change is -20.4%.

For the molecule `O=C(Nc1cccc2ccccc12)N1CCN(c2ncccn2)CC1`, the “lipid storage change, negative = inhibition” value is 9.88% (inactive) and the cell number change is 15%.

`COc1ccc2c(c1)c(CC(=O)OCC(N)=O)c(C)n2C(=O)c1ccc(Cl)cc1`: the “lipid storage change, negative = inhibition” value was 20.6% (inactive) and the cell number change was -0.195%.

`CCOC(=O)c1c2c3c(cccc3n(C)c1=O)C(=O)c1ccccc1-2`: the Potency was 13 µM (active) and the cell number change was -24.8%.

On to `CC(C)NC(=O)c1cc(-n2cnnc2)ccc1Cl`, for which the Potency is 25.9 µM (active) and the cell number change is -14.2%.

With `COc1cccc(C(=O)Nc2cccc(-c3ccccc3)c2)c1`, the Potency was 1.46 µM (active) and the cell number change was determined as 5.29%.

Take `O=C(NC(Cc1ccccc1)C(=O)O)/C(=C/c1ccccc1)NC(=O)c1ccccc1` (stereo not drawn): the “lipid storage change, negative = inhibition” value is -12.2% (inactive) and the cell number change is -7.82%.

With `CN(c1ccccc1)S(=O)(=O)c1cccc(NC(=O)c2ccncc2)c1`, the “lipid storage change, negative = inhibition” value was -23.7% (inactive) and the cell number change is 0.47%.

On to `Nc1cc(N)nc(SCCN2CCCCC2)n1`, for which the Potency is 0.0184 µM (active) and the cell number change was found to be 3.17%.

For the molecule `Cc1c(C)n(C)c2ccc(C(=O)NCCCN3CCN(c4ccc(F)cc4)CC3)cc12`, the “lipid storage change, negative = inhibition” value was 8.52% (inactive) and the cell number change was 4.18%.

On to `COCCn1nnnc1C(c1ccc(OC)cc1)N1CCN(C(=O)c2ccco2)CC1` (stereo not drawn), for which the result was inactive and the cell number change is 10.8%.

`CCCCNCc1cc2ccccc2o1`: the “lipid storage change, negative = inhibition” value was -15.4% (inactive) and the cell number change turned out to be -14.5%.

With `CCOC(=O)N1CCN(CC(O)COc2ccccc2[N+](=O)[O-])CC1` (stereo not drawn), the outcome was inactive and the cell number change was 10.6%.

Turning to `COC(CNC(=O)CN1CCN(Cc2ccc(F)cc2Cl)C1=O)OC`, the “lipid storage change, negative = inhibition” value was 14.7% (inactive) and the cell number change was determined as -2.41%.

Turning to `CN1CCN(c2ccc(NC(=O)c3ccc(-c4cccc([N+](=O)[O-])c4)o3)cc2)CC1`, the “lipid storage change, negative = inhibition” value was 17.2% (inactive) and the cell number change turned out to be 17.7%.

`CCc1nn(C(CC)C(=O)NCc2cccc(OC)c2OC)c(=O)c2cc3occc3n12` (stereo not drawn): the Potency was 10.3 µM (active) and the cell number change was -13.5%.
